Source: the supplement of paper PMC3545927
Some of the results follow. No count for the full screen is at hand.

Target: furin, P09958
Test: furin cleavage Z-score vs untreated control; higher = more cleavage, active = 3.5 or more, inactive = 1 or less, 8 variable residues between constant flanks
Method in brief: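 Peptides 8 residues long, fused to a cDNA oligonucleotide, were fixed to magnetic beads by the N-terminus and exposed to purified furin. The 0.01 ml reactions contained 50 mM HEPES pH 7.5 with CaCl2 and NaCl at 1:10 enzyme:substrate and ran 7.5, 15 or 30 min. For the cleavage Z-score, log counts of sequenced released DNA were compared with furin-free reactions, lowess-adjusted and scaled by median absolute deviation.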

Chain of furin, P09958 (P09958 whole entry): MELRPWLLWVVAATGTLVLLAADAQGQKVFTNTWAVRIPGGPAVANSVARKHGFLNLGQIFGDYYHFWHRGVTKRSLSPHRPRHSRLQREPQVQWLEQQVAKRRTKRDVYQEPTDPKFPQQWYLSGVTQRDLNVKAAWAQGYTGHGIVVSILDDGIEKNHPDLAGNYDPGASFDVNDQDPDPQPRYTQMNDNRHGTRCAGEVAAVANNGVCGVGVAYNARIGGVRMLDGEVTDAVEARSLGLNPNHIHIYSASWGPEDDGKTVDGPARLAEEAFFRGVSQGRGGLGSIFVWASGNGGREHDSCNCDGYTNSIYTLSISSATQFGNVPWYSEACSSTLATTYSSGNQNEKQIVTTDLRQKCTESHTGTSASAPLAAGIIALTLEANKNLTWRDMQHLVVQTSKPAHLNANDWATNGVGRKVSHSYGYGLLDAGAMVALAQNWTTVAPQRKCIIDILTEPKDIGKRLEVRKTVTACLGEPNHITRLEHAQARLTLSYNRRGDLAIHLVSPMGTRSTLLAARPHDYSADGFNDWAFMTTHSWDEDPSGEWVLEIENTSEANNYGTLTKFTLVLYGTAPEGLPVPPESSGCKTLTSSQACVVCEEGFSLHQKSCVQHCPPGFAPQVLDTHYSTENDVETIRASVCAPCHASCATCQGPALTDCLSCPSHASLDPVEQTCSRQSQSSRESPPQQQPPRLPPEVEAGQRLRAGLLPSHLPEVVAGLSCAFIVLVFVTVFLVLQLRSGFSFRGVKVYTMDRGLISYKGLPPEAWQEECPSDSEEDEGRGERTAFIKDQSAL

Sequence | furin cleavage Z-score (7.5 min) | furin cleavage Z-score (15 min) | furin cleavage Z-score (30 min)
CAVVCCSMSNAGNASASA [HC2101] | 0.58 (inactive) | 0.0609 (inactive) | 0.764 (inactive)
CARLARALSPAGNASASA [FS-1735] | 5.51 (active) | 6.45 (active) | 6.16 (active)
CARPARVALPAGNASASA [FS-2053] | -1.54 (inactive) | -0.594 (inactive) | 1.32
CARPARALHPAGNASASA [FS-2734] | 1.19 | 3.17 | 4.44 (active)
CARLARGSPPAGNASASA [HC1255] | 0.846 (inactive) | 0.514 (inactive) | 0.935 (inactive)
CARLRRSSSPAGNASASA [FS-2353] | 9.29 (active) | 8.89 (active) | 6.99 (active)
CARPARGAGPAGNASASA [FS-3015] | 0.195 (inactive) | -1.12 (inactive) | -0.256 (inactive)
CAWAGWLLSPAGNASASA [HC207] | -0.479 (inactive) | 0.659 (inactive) | 1.76
CARLARSFDCAGNASASA [FS-2568] | 1.56 | 2.61 | 3.82 (active)
CATDATSILGAGNASASA [HC821] | 0.234 (inactive) | -0.686 (inactive) | -0.354 (inactive)
CARHKKSKFTAGNASASA [FS-3253] | -0.584 (inactive) | -0.415 (inactive) | -1.12 (inactive)
CASMPPLEGEAGNASASA [HC1354] | 0.264 (inactive) | -0.391 (inactive) | -0.745 (inactive)
CAGAAKAAAGAGNASASA [NG6] | -1.87 (inactive) | -1.89 (inactive) | -1.77 (inactive)
CAVVCCYMSYAGNASASA [HC117] | -0.228 (inactive) | 0.612 (inactive) | -0.215 (inactive)
CAMTGYTGDFAGNASASA [HC881] | 0.318 (inactive) | 1.08 | -0.18 (inactive)
CARPARFLRHAGNASASA [FS-1401] | 7.22 (active) | 9.82 (active) | 7.94 (active)
CARLRRGGDPAGNASASA [FS-2574] | -0.102 (inactive) | 1.44 | 0.372 (inactive)
CARLARGEDEAGNASASA [FS-2983] | -0.38 (inactive) | -0.666 (inactive) | -0.468 (inactive)
CAVTKRSLSPAGNASASA [FS-2115] | 1.18 | 3.3 | 4.48 (active)
CARLRRSLKPAGNASASA [FS-1745] | 6.9 (active) | 7.63 (active) | 9.8 (active)
CAVTKRDVLDAGNASASA [FS-3144] | -0.767 (inactive) | -0.792 (inactive) | 0.507 (inactive)
CARLARNVKEAGNASASA [FS-2984] | 4.24 (active) | 6.29 (active) | 5.68 (active)

Sequence | furin cleavage Z-score (7.5 min) | furin cleavage Z-score (15 min) | furin cleavage Z-score (30 min)
CARPARFLDSAGNASASA [FS-2051] | 0.467 (inactive) | 1.13 | 1.17
CARDRSELSPAGNASASA [HC489] | -0.384 (inactive) | 0.819 (inactive) | -0.778 (inactive)
CARLRRGQCPAGNASASA [FS-1744] | -0.204 (inactive) | 1.25 | -0.396 (inactive)
CAEEVALSTTAGNASASA [HC842] | 0.962 (inactive) | -0.0897 (inactive) | 1.67
CAEGTTPCSGAGNASASA [HC1976] | -0.304 (inactive) | 0.383 (inactive) | -0.263 (inactive)
CASTECSAHLAGNASASA [HC2512] | -0.161 (inactive) | -0.192 (inactive) | 2.81
CAEVVHSTWVAGNASASA [HC129] | -0.835 (inactive) | 0.0271 (inactive) | -0.684 (inactive)
CAHKFNSSGCAGNASASA [HC383] | 0.00727 (inactive) | -1.4 (inactive) | -0.526 (inactive)
CARLRRSKRCAGNASASA [FS-1607] | 2.93 | 1.58 | 3.77 (active)
CARLRRSNYFAGNASASA [FS-2717] | 0.785 (inactive) | 3.14 | 4.28 (active)
CARLRRSGRCAGNASASA [FS-3161] | 3.21 | -0.166 (inactive) | 3.48
CARLRRVKTAAGNASASA [FS-1746] | -0.934 (inactive) | -0.994 (inactive) | -0.54 (inactive)
CARLRRSLPPAGNASASA [FS-2280] | 7.15 (active) | 6.52 (active) | 7.39 (active)
CARLRRQKKGAGNASASA [FS-916] | -0.934 (inactive) | -1.47 (inactive) | -0.511 (inactive)
CARLRRSLSPAGNASASA [FS-2352] | 10.8 (active) | 9.04 (active) | 8.19 (active)
CAMWNFISGIAGNASASA [HC1043] | -0.76 (inactive) | -0.163 (inactive) | 1.37
CADTDVFVLNAGNASASA [HC427] | -0.554 (inactive) | -0.537 (inactive) | -1.25 (inactive)
CAKRVYYLTRAGNASASA [HC1560] | 2.27 | 0.852 (inactive) | -0.874 (inactive)
CARRRRSSKRAGNASASA [FS-2518] | 4.4 (active) | 5.93 (active) | 5.04 (active)
CARRRRSISRAGNASASA [FS-2795] | 6.77 (active) | 7.84 (active) | 8.25 (active)
CARRRRSSVFAGNASASA [FS-2599] | 6.51 (active) | 7.07 (active) | 8.27 (active)
CARRRRSILFAGNASASA [FS-2234] | 5.15 (active) | 6.77 (active) | 8.96 (active)
